Source: PubChem BioAssay
D2 PAM-1 = positive allosteric modulators of human D2 dopamine receptor; 340,000 compounds, 0.34% hits; potentiation, % at 10 µM; AID 485347; HEK293 T-REx D2, calcium flux, EC20 dopamine potentiation;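 active = potentiation over 3 SD above the plate norm, cut at about 30% in these data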; also: 0% is about no effect
Target sequence (P14416 whole entry, looked up): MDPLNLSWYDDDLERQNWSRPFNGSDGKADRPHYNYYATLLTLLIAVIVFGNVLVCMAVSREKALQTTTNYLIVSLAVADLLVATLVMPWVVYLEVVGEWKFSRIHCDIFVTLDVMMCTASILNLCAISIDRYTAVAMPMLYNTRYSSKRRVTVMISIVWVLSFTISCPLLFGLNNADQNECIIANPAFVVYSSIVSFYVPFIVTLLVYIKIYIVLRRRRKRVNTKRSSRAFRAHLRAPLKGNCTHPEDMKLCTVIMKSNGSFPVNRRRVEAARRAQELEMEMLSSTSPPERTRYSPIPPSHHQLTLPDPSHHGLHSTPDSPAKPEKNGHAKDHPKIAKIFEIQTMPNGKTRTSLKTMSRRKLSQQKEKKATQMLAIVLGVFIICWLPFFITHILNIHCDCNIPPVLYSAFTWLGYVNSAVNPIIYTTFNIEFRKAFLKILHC
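Using a no-wash calcium dye in inducible, force-coupled HEK293 Trex cells expressing D2, we tracked fluorescence each second for 180 s after compound, then for 180 s after EC20 dopamine to detect augmented signalling.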
D2 ag-1 = activates the human D2 dopamine receptor | P14416 | DiscoveRx PathHunter D2 beta-arrestin, luminescence, 90 min; 100% = 57 uM dopamine signal | 360,000 compounds, 0.084% hits | activation, % (test concentration not listed); in the data active = activation above about 40%; inconclusive = between about 15% and that limit
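Agonist mode: compounds alone added to overnight-plated D2 PathHunter cells for 90 min at 37 C, with 57 uM final dopamine (EC100) defining full response. Beta-arrestin recruitment detected by chemiluminescent reagent, read after 1 h at ambient temperature.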
D2 ag-2 = agonists of human D2 dopamine receptor | activation, % at 2 µM | 340,000 compounds, 0.53% hits | AID 485358 | HEK293 T-REx D2 cells, calcium flux agonist mode | P14416;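 active = activation over 3 SD above normal in the single-dose calcium agonist read, cut at about 30% in these data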; also: 0% is about no effect
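HEK293 Trex D2 cells, tetracycline-induced, o/n 30 C 5% CO2; no-wash Ca dye, RT 30–90 min; 10-cycle baseline, 23 nl cpd added, kinetic Ca read 180 s; agonist hits = positive Ca response.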
D2 antagonist = antagonists of human D2 dopamine receptor | HEK293 TREx D2 cells, calcium flux, dopamine EC80 | inhibition, % at 10 µM | 340,000 compounds, 2% hits; in the data active = inhibition above about 30%; inactive = below that, where a call was filed; also: 0% is about no effect
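Inhibition of EC80 dopamine-driven calcium flux, recorded kinetically, defines activity here; cells are a tetracycline-induced HEK293 T-REx line expressing force-coupled D2.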
D2 PAM-2 = positive allosteric modulators of human D2 dopamine receptor | DiscoveRx D2 beta-arrestin cells, luminescence, 90 min; 100% = 57 uM dopamine signal | potentiation, % (no concentration beside the values) | 360,000 compounds, 0.23% hits | AID 624464; in the data active = potentiation above about 50%; inconclusive = mostly about 30% to 49%
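D2 cells co-treated with compound plus 50 nM dopamine (EC20) for 90 min at 37 deg C to detect potentiation. Beta-arrestin recruitment was read as enzyme-fragment luminescence after 1 h at ambient temperature. Full response was set by 57 uM dopamine.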
* hit, by the source's call; ? = inconclusive; / = no result shown. Compounds with a hit are over-represented: about 2.4% of the library has one in this group of screens.

SMILES | D2 PAM-1 | D2 ag-1 | D2 ag-2 | D2 antagonist | D2 PAM-2
CC1(C)CC2(CC(c3ccccc3F)c3ccc(O)c(O)c3O2)NC(=S)N1 (stereo unspecified) | 9 | 2 | 0 | 3 | 3
O=C(Nc1cccs1)Nc1cccnc1Cl | -5 | -3 | -2 | 37* | 0
COCCn1c(=O)[nH]c2cc(C(=O)Nc3cccc(F)c3)ccc2c1=O | -18 | 3 | 40* | 20 | -7
COc1ccc(CCNC(=O)COC(=O)CCC(=O)c2cccs2)cc1OC | / | 2 | / | / | -6
C[C@@H](OC(=O)N(C)Cc1ccccc1)[C@H]1O[C@]2(C)CCCC[C@H]1O2 | -4 | -3 | 0 | 1 | -9
COc1cc(OC)cc(C(=O)Nc2ccc(S(=O)(=O)Nc3nc(C)cc(C)n3)cc2)c1 | 1 | 5 | -1 | 34* | -4
CC(=O)c1ccc(N2CCN(C(=O)/C=C/c3ccc(S(=O)(=O)N4CCOCC4)cc3)CC2)cc1 | -8 | -3 | 1 | 50* | -7
O=C1/C(=C\c2cc([N+](=O)[O-])ccc2O)SC(=S)N1Cc1ccc(Cl)cc1 | 4 | -7 | 90* | -14 | -13
O=C(COC(=O)/C=C/c1cccc(F)c1)NC1CC1 | / | -2 | / | / | -19
COCc1c(C(=O)N2CCN(Cc3ccc(C#N)cc3)CC2)oc2ccccc12 | 4 | -3 | 0 | 5 | -4
O=C(CNC(=O)c1n[nH]c2ccccc12)Nc1ccc(F)c(F)c1F | / | 1 | / | / | 14
COc1ccc(CNC(=O)CCC(=O)N2CCN(C(C)=O)CC2)cc1 | -2 | 6 | 1 | 8 | -4
Cc1ccc(CNC(=O)c2cc(S(=O)(=O)N3CCCC(C)C3)cn2C)cc1 (stereo unspecified) | 6 | / | 0 | / | /
Cc1ccn2c(=O)cc(COc3ccc(NC(=O)COc4ccc(Cl)cc4)cc3)nc2c1 | 2 | / | 1 | / | /
CC(Oc1ccc2ccc(=O)oc2c1)C(=O)NC(Cc1c[nH]c2ccc(O)cc12)C(=O)O (stereo unspecified) | -24 | 9 | -1 | 44* | 7
COc1ccc(Cl)cc1NC(=S)NCCc1ccc(F)cc1 | -20 | -1 | 0 | 40* | -53
COc1ccc(NC(=O)C(NS(=O)(=O)c2cccc3nsnc23)C(C)C)cc1OC (stereo unspecified) | 9 | / | 1 | / | /
CC1=CC2=NC(=O)CC(C)(C(=O)N(CC(=O)NC(C)(C)C)C3CCCC3)N2C=C1 (stereo unspecified) | 4 | 0 | -1 | -2 | 3
CCc1ccc(CN2CCCC(CNC(=O)c3cc(OC)cc(OC)c3)C2)cc1 (stereo unspecified) | -21 | -6 | -1 | 27 | -25
COc1cc(OC)cc(C(=O)NC2CC3CCC(C2)N3Cc2ccco2)c1 (stereo unspecified) | -17 | -3 | 2 | 48* | -37
COc1ccc2[nH]cc(CCNC(=O)c3cnn(-c4ccccc4Cl)c3C3CCN(C(=O)OC(C)(C)C)CC3)c2c1 | 5 | / | 13 | / | /
O=C(Nc1ccc2c(c1)C(=O)OC2)c1ccc(C(F)(F)F)cc1 | -15 | -3 | -1 | 34* | -15
O=C(NCc1ccco1)c1cccc2c1C(=O)N(C1CCCCC1)C2 | 35* | -5 | 0 | -18 | -14
Cc1ccc(C)c(CN2CCC(CNC(=O)Nc3ccc(C)c(C)c3)CC2)c1 | -12 | 0 | 0 | -16 | -7
Cc1ccc(CNC(=O)CN(c2ccc(C(C)C)cc2)S(=O)(=O)c2c(C)n[nH]c2C)cc1 | -4 | / | 0 | / | /
SMILES | D2 PAM-1 | D2 ag-1 | D2 ag-2 | D2 antagonist | D2 PAM-2
CCOc1ccc(C2c3c(oc4ccccc4c3=O)C(=O)N2CCCN2CCOCC2)cc1 (stereo unspecified) | 27 | 0 | 0 | -4 | -5
CCOc1ccccc1NC(=O)CSc1nnnn1-c1ccc(C(=O)OC)cc1 | 8 | -1 | -1 | 50* | -7
CCCN(CCC)C(=O)Cn1c(SCc2cccc(F)c2)nc2cccnc21 | / | / | -1 | / | /
COc1ccccc1OCCC(=O)Nc1nc(C)cs1 | / | -3 | / | / | -12
O=C(NCc1ccccn1)c1cccc(S(=O)(=O)Nc2ccc(F)cc2)c1 | 10 | -1 | 0 | -5 | -13
Cc1cc(NC(=O)c2cccn2-c2nnc(N3CCCCC3)s2)ccc1Br | / | / | 0 | / | /
COc1cccc(-n2c(=O)c3c(C)c(C)sc3n(CC(=O)NCc3ccccc3)c2=O)c1 | 4 | / | 0 | / | /
O=c1c2cc(N3CCOCC3)ccc2[nH]c(=S)n1CCCN1CCN(c2ccccc2F)CC1 | -28 | / | 70* | 84* | /
OCCC1CN(Cc2cccn2-c2ncccn2)CCN1Cc1ccccc1 (stereo unspecified) | 6 | -1 | -2 | 31* | -14
Cc1ccc(CCNC(=O)CCS(=O)(=O)c2cc3c(cc2C)NC(=O)CO3)cc1 | 16 | 0 | 0 | 43* | -6
CCN(CC)CCN(C(=O)c1ccc2c(c1)CCCC2)c1nc2c(C)cccc2s1 | -14 | 7 | 1 | 60* | -16
Cc1ccc(C(=O)Nc2cc(Cl)ccc2N2CCCCC2)s1 | -4 | 0 | 1 | 32* | -2
O=C(NNc1nc2c(F)cc(F)cc2s1)C1=COCCO1 | 2 | 0 | -1 | 39* | -1
CCOC(=O)C1=C(COC(=O)CNS(=O)(=O)c2c(F)cc(F)cc2Br)NC(=O)NC1C (stereo unspecified) | / | -3 | / | / | 0
S=c1[nH]c(-c2ccccc2)cn1/N=C/c1cccc2ccccc12 | -14 | -16 | 0 | 33* | -30
CC(C)=C(NC(=O)c1ccccc1)C(=O)NC(Cc1ccccc1)C(=O)O (stereo unspecified) | -2 | 1 | 1 | 39* | -1
COc1ccc(-n2c(SCC(=O)Nc3cc(C)on3)nc3c(c2=O)SCC3)cc1 | -7 | -2 | -1 | 7 | -3
CCCCNC(=O)Cc1coc2ccc3ccccc3c12 | 33* | 0 | 1 | -9 | -4
COc1ccc(NC(=O)c2c(C)oc3ccc(O)c(CN4CCN(Cc5ccccc5)CC4)c23)cc1Cl | 0 | / | 0 | / | /
COc1ccc(-c2cc(CC3(C(=O)O)CCN(C(=O)OC(C)(C)C)CC3)on2)c(OC)c1 | -4 | -1 | 0 | 3 | -2
O=C1CCN2C=Nc3cccc4ccc1c2c34 | -6 | 7 | 47* | 11 | 21
ClCc1csc(-c2ccc(Cl)cc2)n1 | -12 | -7 | 0 | 29 | -10
O=[N+]([O-])c1nn(-c2ccc3c(c2)OCCO3)n(O)c1=NC1CCCC1 | 9 | 8 | 1 | -1 | 75*
COCCn1c(CCC(=O)O)ccc1-c1cccs1 | 1 | -4 | 0 | 0 | 2
Cc1ccc(CSCCNC(=O)c2ccc(C)cc2)cc1 | -21 | -2 | -3 | 32* | -9
Fc1ccc(-n2cc(CNCCc3ccccn3)c(-c3ccccc3Cl)n2)cc1 | -31 | 4 | -3 | 79* | -16
